# The source made the active and inactive calls. Rule for the calls: active = hit-call score of the fitted dose curve at least 0.9, where 1 is the maximum; inactive = score below 0.9.
# Key:
# Details in all cases: mRNA level, 48 h; actives raise or lower the signal
# [1] = read-out: ABC Transporter (ABCB11), ABCB11 (gene 8647); experiment: LTEA_HepaRG_ABCB11: Life Technologies and Expression Analysis (LTEA) Assay for ABC Transporter (ABCB11) using HepaRG (AID 2283463)
# How it was run: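 ABCB11 transcript levels are read by Fluidigm TaqMan qRT-PCR after 48 h chemical treatment of human HepaRG cells. Concentrations span 100 uM downward in half-log steps with 0.5% DMSO; gain or loss is fitted against DMSO controls.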
# [2] = read-out: Broad substrate specificity ATP-binding cassette transporter ABCG2 (Homo sapiens) (UniProt Q9UNQ0); experiment: LTEA_HepaRG_ABCG2: Life Technologies and Expression Analysis (LTEA) Assay for ABC Transporter (ABCG2) using HepaRG (AID 2283465)
# How it was run: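 Read-out is ABCG2 mRNA induction or loss quantified by qRT-PCR after 48 h chemical treatment of human HepaRG cells, normalized to three housekeeping genes. Concentrations reached 100 uM top in half-log steps; fitting was bidirectional against 0.5% DMSO.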
# [3] = read-out: ATP-citrate lyase (ACLY), ACLY (gene 47); experiment: LTEA_HepaRG_ACLY: Life Technologies and Expression Analysis (LTEA) Assay for ATP-citrate lyase (ACLY) using HepaRG (AID 2283466)
# How it was run: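 HepaRG, 48 h exposure, 8-pt half-log dilutions (top 100 uM), 0.5% DMSO. Readout: ACLY mRNA, TaqMan qRT-PCR, housekeeping-normalized (ACTB/GAPDH/POLR2A). Bidirectional curve fit vs DMSO.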
# [4] = read-out: Peroxisomal acyl-coenzyme A oxidase 1 (ACOX1) gene, ACOX1 (gene 51); experiment: LTEA_HepaRG_ACOX1: Life Technologies and Expression Analysis (LTEA) Assay for Peroxisomal acyl-coenzyme A oxidase 1 (ACOX1) gene using HepaRG (AID 2283467)
# How it was run: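 Measured by qRT-PCR against three housekeeping genes: ACOX1 transcript change in human HepaRG cells after 48 h dosing. Concentrations ran up to 100 uM in half-log steps. Curves were fitted bidirectionally relative to 0.5% DMSO.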
# [5] = read-out: Alkaline Phosphatase, Placental (ALPP) gene, ALPP (gene 250); experiment: LTEA_HepaRG_ALPP: Life Technologies and Expression Analysis (LTEA) Assay for Alkaline Phosphatase, Placental (ALPP) gene using HepaRG (AID 2283468)
# How it was run: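 Differentiated human HepaRG cells were plated and cultured 48 h, then exposed in duplicate for 48 h in serum-free induction medium to eight half-log concentrations from 100 uM in 0.5% DMSO. ALPP mRNA was measured by TaqMan qRT-PCR, normalized to ACTB, GAPDH, POLR2A.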
# [6] = read-out: Bcl-2 (BAD) gene, BAD (gene 572); experiment: LTEA_HepaRG_BAD: Life Technologies and Expression Analysis (LTEA) Assay for Bcl-2 (BAD) gene using HepaRG (AID 2283469)
# How it was run: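 BAD transcript change, measured by qRT-PCR against three housekeeping genes and fitted in both directions relative to 0.5% DMSO, after 48 h chemical treatment of human HepaRG liver cells at concentrations up to 100 uM.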
# [7] = read-out: Bcl-2 (BAX) gene, BAX (gene 581); experiment: LTEA_HepaRG_BAX: Life Technologies and Expression Analysis (LTEA) Assay for Bcl-2 (BAX) gene using HepaRG (AID 2283470)
# How it was run: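 Differentiated HepaRG cells exposed 48 h in serum-free induction medium, eight half-log concentrations from 100 uM, in duplicate, 0.5% DMSO vehicle. BAX mRNA by TaqMan qRT-PCR, normalised to ACTB, GAPDH and POLR2A.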
# [8] = read-out: adenosine kinase (ADK) gene, ADK (gene 132); experiment: LTEA_HepaRG_ADK: Life Technologies and Expression Analysis (LTEA) Assay for adenosine kinase (ADK) gene using HepaRG (AID 2283471)
# How it was run: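 Following 48 h exposure of HepaRG cells in 0.5% DMSO (top concentration 100 uM, duplicate wells), ADK mRNA induction or suppression was measured by qRT-PCR, normalised to ACTB/GAPDH/POLR2A, and fitted bidirectionally relative to vehicle.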
# [9] = read-out: Alpha-fetoprotein (AFP) gene, AFP (gene 174); experiment: LTEA_HepaRG_AFP: Life Technologies and Expression Analysis (LTEA) Assay for Alpha-fetoprotein (AFP) gene using HepaRG (AID 2283472)
# How it was run: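 Differentiated human HepaRG cells exposed 48 h in serum-free induction medium, 8-point half-log series from 100 uM in 0.5% DMSO, duplicate. AFP mRNA by qRT-PCR, normalized to ACTB, GAPDH, POLR2A; bidirectional fit vs DMSO.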
# BCL2L11 (gene 10018) = experiment: LTEA_HepaRG_BCL2L11: Life Technologies and Expression Analysis (LTEA) Assay for Bcl-2 (BCL2L11) gene using HepaRG (AID 2283473)
# How it was run: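 Differentiated human HepaRG cells in serum-free induction medium were exposed in duplicate for 48 h to eight concentrations (top 100 uM, half-log steps, 0.5% DMSO). BCL2L11 mRNA was quantified by TaqMan qRT-PCR, normalized to ACTB/GAPDH/POLR2A, bidirectional fit versus DMSO.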
# [10] = read-out: Apolipoprotein A-V (APOA5) gene, APOA5 (gene 116519); experiment: LTEA_HepaRG_APOA5: Life Technologies and Expression Analysis (LTEA) Assay for Apolipoprotein A-V (APOA5) gene using HepaRG (AID 2283474)
# How it was run: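 Differentiated human HepaRG cells were exposed in duplicate for 48 h to eight half-log concentrations from 100 uM in 0.5% DMSO. APOA5 mRNA was quantified by TaqMan qRT-PCR, normalized to ACTB, GAPDH and POLR2A, and fitted bidirectionally against DMSO.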
# [11] = read-out: Apoptosis regulator Bcl-2 (Homo sapiens) (UniProt P10415); experiment: LTEA_HepaRG_BCL2: Life Technologies and Expression Analysis (LTEA) Assay for Bcl-2 gene using HepaRG (AID 2283475)
# How it was run: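 Differentiated human HepaRG cells in serum-free induction medium exposed 48 h, in duplicate, to 8-point half-log series from 100 uM in 0.5% DMSO. BCL2 mRNA by qRT-PCR (TaqMan/Fluidigm), normalized to ACTB, GAPDH, POLR2A; bidirectional fit against DMSO.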
# Caspase-3 (Homo sapiens) = Caspase-3 (Homo sapiens) (UniProt P42574); experiment: LTEA_HepaRG_CASP3: Life Technologies and Expression Analysis (LTEA) Assay for cysteine-aspartic acid protease (CASP3) using HepaRG (AID 2283477)
# How it was run: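 Differentiated human HepaRG cells in serum-free induction medium were exposed 48 h to 8-point half-log concentrations from 100 uM (0.5% DMSO vehicle). CASP3 mRNA was measured by qRT-PCR, normalised to ACTB, GAPDH and POLR2A, with bidirectional fitting against DMSO.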
# [12] = read-out: Cytochrome P450 (CYP24A1), CYP24A1 (gene 1591); experiment: LTEA_HepaRG_CYP24A1: Life Technologies and Expression Analysis (LTEA) Assay for Cytochrome P450 (CYP24A1) using HepaRG (AID 2283478)
# How it was run: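 Differentiated HepaRG cells, pre-cultured 48 h, were exposed in duplicate for 48 h in serum-free induction medium to 8 half-log concentrations (top 100 uM, 0.5% DMSO). CYP24A1 mRNA was quantified by TaqMan qRT-PCR, normalized to ACTB/GAPDH/POLR2A, fitted bidirectionally versus DMSO.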
# [13] = read-out: Cytochrome P450 (CYP1A2), CYP1A2 (gene 1544); experiment: LTEA_HepaRG_CYP1A2: Life Technologies and Expression Analysis (LTEA) Assay for Cytochrome P450 (CYP1A2) using HepaRG (AID 2283479)
# How it was run: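 Differentiated human HepaRG cells in serum-free induction medium were exposed in duplicate for 48 h to 8-point half-log concentrations up to 100 uM in 0.5% DMSO. CYP1A2 mRNA measured by qRT-PCR, normalized to ACTB, GAPDH, POLR2A; bidirectional fit vs DMSO.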
# [14] = read-out: cysteine-aspartic acid protease (CASP8), CASP8 (gene 841); experiment: LTEA_HepaRG_CASP8: Life Technologies and Expression Analysis (LTEA) Assay for cysteine-aspartic acid protease (CASP8) using HepaRG (AID 2283480)
# How it was run: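 HepaRG, 48 h exposure, duplicate wells; 8 conc, half-log from 100 uM, 0.5% DMSO. Serum-free induction medium. CASP8 mRNA by TaqMan qRT-PCR, norm. ACTB/GAPDH/POLR2A; gain/loss fitted vs DMSO.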
# [15] = read-out: Cytochrome P450 (CYP2B6), CYP2B6 (gene 1555); experiment: LTEA_HepaRG_CYP2B6: Life Technologies and Expression Analysis (LTEA) Assay for Cytochrome P450 (CYP2B6) using HepaRG (AID 2283481)
# How it was run: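 Differentiated HepaRG cells, serum-free induction medium, exposed 48 h in duplicate to 8-point half-log concentrations from 100 uM in 0.5% DMSO. CYP2B6 mRNA by qRT-PCR, normalized to ACTB, GAPDH, POLR2A; bidirectional fit versus DMSO.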
# [16] = read-out: Cytochrome P450 2C19 (Homo sapiens) (UniProt P33261); experiment: LTEA_HepaRG_CYP2C19: Life Technologies and Expression Analysis (LTEA) Assay for CYP2C19 using HepaRG (AID 2283482)
# How it was run: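 Differentiated human HepaRG cells were exposed for 48 h in serum-free induction medium to 8 concentrations (top 100 uM, half-log steps, 0.5% DMSO). CYP2C19 mRNA was measured by qRT-PCR, normalized to ACTB/GAPDH/POLR2A, and fitted bidirectionally against DMSO.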
# Sequence of Cytochrome P450 2C19 (Homo sapiens) (P33261 whole entry, looked up): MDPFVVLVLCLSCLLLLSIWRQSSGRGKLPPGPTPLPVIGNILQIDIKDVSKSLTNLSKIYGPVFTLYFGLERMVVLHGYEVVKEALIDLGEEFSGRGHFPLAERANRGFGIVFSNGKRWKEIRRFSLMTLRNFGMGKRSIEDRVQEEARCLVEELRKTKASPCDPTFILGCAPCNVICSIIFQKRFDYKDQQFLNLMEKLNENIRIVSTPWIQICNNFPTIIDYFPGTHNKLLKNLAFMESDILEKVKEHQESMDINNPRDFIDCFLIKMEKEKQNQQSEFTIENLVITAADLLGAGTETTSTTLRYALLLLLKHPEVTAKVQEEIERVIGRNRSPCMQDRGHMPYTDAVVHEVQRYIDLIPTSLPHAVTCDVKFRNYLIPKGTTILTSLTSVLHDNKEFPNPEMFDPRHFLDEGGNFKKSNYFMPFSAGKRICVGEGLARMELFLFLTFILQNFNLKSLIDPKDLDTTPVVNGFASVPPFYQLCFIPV
# Sequence of Broad substrate specificity ATP-binding cassette transporter ABCG2 (Homo sapiens) (Q9UNQ0 whole entry, looked up): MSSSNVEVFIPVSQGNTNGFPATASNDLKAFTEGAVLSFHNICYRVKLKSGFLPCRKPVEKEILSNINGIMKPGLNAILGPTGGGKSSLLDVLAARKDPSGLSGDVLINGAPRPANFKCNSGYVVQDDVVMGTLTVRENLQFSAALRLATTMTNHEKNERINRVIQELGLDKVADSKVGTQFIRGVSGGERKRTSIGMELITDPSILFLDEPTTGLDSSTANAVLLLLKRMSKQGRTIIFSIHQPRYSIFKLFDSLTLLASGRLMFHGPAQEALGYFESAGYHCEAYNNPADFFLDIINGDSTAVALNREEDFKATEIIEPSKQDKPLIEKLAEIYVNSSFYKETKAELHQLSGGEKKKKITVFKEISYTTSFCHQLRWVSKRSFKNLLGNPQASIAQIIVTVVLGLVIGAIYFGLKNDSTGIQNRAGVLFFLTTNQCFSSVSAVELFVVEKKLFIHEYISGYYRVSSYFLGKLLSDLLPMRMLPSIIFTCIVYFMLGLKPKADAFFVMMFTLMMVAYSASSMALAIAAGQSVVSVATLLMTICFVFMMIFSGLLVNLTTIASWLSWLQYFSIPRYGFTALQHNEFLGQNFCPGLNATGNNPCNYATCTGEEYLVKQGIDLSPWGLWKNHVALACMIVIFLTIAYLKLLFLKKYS
# Sequence of Caspase-3 (Homo sapiens) (P42574 whole entry, looked up): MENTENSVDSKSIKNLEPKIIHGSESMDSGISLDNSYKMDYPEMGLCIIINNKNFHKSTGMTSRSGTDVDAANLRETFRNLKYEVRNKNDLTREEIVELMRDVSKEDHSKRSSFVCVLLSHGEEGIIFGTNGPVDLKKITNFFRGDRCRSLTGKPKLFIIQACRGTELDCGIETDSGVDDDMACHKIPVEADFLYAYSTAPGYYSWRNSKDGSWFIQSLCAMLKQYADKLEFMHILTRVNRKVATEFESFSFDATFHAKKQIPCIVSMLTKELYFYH
# Sequence of Apoptosis regulator Bcl-2 (Homo sapiens) (P10415 whole entry, looked up): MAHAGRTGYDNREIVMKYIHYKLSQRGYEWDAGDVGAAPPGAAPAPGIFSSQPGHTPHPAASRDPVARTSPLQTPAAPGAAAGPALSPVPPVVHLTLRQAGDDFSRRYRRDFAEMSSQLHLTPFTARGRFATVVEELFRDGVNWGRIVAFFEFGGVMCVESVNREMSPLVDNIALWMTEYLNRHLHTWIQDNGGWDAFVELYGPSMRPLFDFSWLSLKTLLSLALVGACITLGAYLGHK
smiles,measurement,setting,value
CCN(CC)C(=O)SCc1ccc(Cl)cc1,outcome,[1],inactive
same,outcome,[2],inactive
same,outcome,[3],inactive
same,outcome,[4],inactive
same,outcome,[5],inactive
same,outcome,[6],inactive
same,outcome,[7],inactive
same,outcome,[8],inactive
same,outcome,[9],inactive
same,outcome,BCL2L11 (gene 10018),inactive
same,outcome,[10],inactive
same,outcome,[11],inactive
same,outcome,Caspase-3 (Homo sapiens),inactive
same,outcome,[12],inactive
same,outcome,[13],inactive
same,outcome,[14],inactive
same,AC50,[15],4.36 µM (active)
same,AC50,[16],17.7 µM (active)
O=[N+]([O-])c1c(Cl)c(Cl)c(Cl)c(Cl)c1Cl,outcome,[1],inactive
same,outcome,[2],inactive
same,outcome,[3],inactive
same,outcome,[4],inactive
same,outcome,[5],inactive
same,outcome,[6],inactive
same,outcome,[7],inactive
same,outcome,[8],inactive
same,outcome,[9],inactive
same,outcome,BCL2L11 (gene 10018),inactive
same,outcome,[10],inactive
same,outcome,[11],inactive
same,outcome,Caspase-3 (Homo sapiens),inactive
same,outcome,[12],inactive
same,AC50,[13],36.7 µM (active)
same,outcome,[14],inactive
same,AC50,[15],5.88 µM (active)
same,outcome,[16],inactive
COP(=O)(OC)OC=C(Cl)Cl,outcome,[1],inactive
same,outcome,[2],inactive
same,outcome,[3],inactive
same,outcome,[4],inactive
same,outcome,[5],inactive
same,outcome,[6],inactive
same,outcome,[7],inactive
same,outcome,[8],inactive
same,outcome,[9],inactive
same,outcome,BCL2L11 (gene 10018),inactive
same,outcome,[10],inactive
same,outcome,[11],inactive
same,outcome,Caspase-3 (Homo sapiens),inactive
same,outcome,[12],inactive
same,outcome,[13],inactive
same,outcome,[14],inactive
same,AC50,[15],6.48 µM (active)
same,outcome,[16],inactive
CN1CSC(=S)N(C)C1,outcome,[1],inactive
same,outcome,[2],inactive
same,outcome,[3],inactive
same,outcome,[4],inactive
same,outcome,[5],inactive
same,outcome,[6],inactive
same,outcome,[7],inactive
same,outcome,[8],inactive
same,outcome,[9],inactive
same,outcome,BCL2L11 (gene 10018),inactive
same,outcome,[10],inactive
same,outcome,[11],inactive
same,outcome,Caspase-3 (Homo sapiens),inactive
same,outcome,[12],inactive
same,AC50,[13],34.7 µM (active)
same,outcome,[14],inactive
same,outcome,[15],inactive
same,outcome,[16],inactive
O=[N+]([O-])/N=C1\NCCN1Cc1ccc(Cl)nc1,AC50,[1],26.6 µM (active)
same,AC50,[2],35.3 µM (active)
same,outcome,[3],inactive
same,AC50,[4],29.7 µM (active)
same,outcome,[5],inactive
same,outcome,[6],inactive
same,outcome,[7],inactive
same,AC50,[8],35.2 µM (active)
same,AC50,[9],31.7 µM (active)
same,AC50,BCL2L11 (gene 10018),23.3 µM (active)
same,outcome,[10],inactive
same,outcome,[11],inactive
same,AC50,Caspase-3 (Homo sapiens),26.7 µM (active)
same,outcome,[12],inactive
same,AC50,[13],23.6 µM (active)
same,outcome,[14],inactive
same,AC50,[15],13.2 µM (active)
same,AC50,[16],34 µM (active)
C#CCN1C(=O)COc2cc(F)c(N3C(=O)C4=C(CCCC4)C3=O)cc21,AC50,[1],50 µM (active)
same,outcome,[2],inactive
same,outcome,[3],inactive
same,outcome,[4],inactive
same,outcome,[5],inactive
same,outcome,[6],inactive
same,outcome,[7],inactive
same,outcome,[8],inactive
same,AC50,[9],40.4 µM (active)
same,outcome,BCL2L11 (gene 10018),inactive
same,AC50,[10],23.1 µM (active)
same,outcome,[11],inactive
same,outcome,Caspase-3 (Homo sapiens),inactive
same,outcome,[12],inactive
same,outcome,[13],inactive
same,outcome,[14],inactive
same,AC50,[15],0.84 µM (active)
same,AC50,[16],6.97 µM (active)
